The list is not random: actives were taken first. Their share in the collection is about 19%.
HT1080-NT tox = qHTS for induction of synthetic lethality in tumor cells producing 2HG: qHTS for the HT-1080-NT fibrosarcoma cell line; 360,000 compounds, 1.6% hits; AID 686970, 2013; Potency, µM (doses to about 46.1 µM), actives largely listed as cytotoxic; HT-1080-NT fibrosarcoma viability, CellTiter-Glo ATP luminescence, 48 h;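 further: NT is the 2HG producing partner of a matched IDH1 knockdown line; nearly all actives have a fitted effect of over 55% in size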
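Toxicity toward the 2HG-producing NT line was scored as %Activity, normalised to DMSO and no-cell wells, from CellTiter-Glo luminescence after 48 hours' treatment.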
IL1B secr inh = qHTS for Inhibitors of Inflammasome Signaling: IL-1-beta AlphaLISA Primary Screen. 360,000 compounds, 4.7% hits. AID 743279, 2014. activity change, % at 57.5 µM. THP-1 LPS/ATP IL-1B secretion, AlphaLISA, 16 h; active compounds read low; in the data active means activity change below about -50%; inconclusive means mostly about -30% to -49%
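Secreted IL-1B measured by AlphaLISA bead assay after 16 h compound exposure of THP-1 cells; compounds (final up to 57.5 uM) added 1 h before LPS (250 ng/mL) and ATP (1.25 mM) stimulation; lower signal means less secretion.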
TDP1 cell CPT = qHTS for Inhibitors of human tyrosyl-DNA phosphodiesterase 1 (TDP1): qHTS in cells in presence of CPT | 420,000 compounds, 12% hits | chicken DT40 Tdp1-/-;hTDP1 cells + 20 nM CPT, ATP luminescence, 48 h | AID 686979, 2013 | Potency, µM (series often up to 46.2 µM), hits mostly inhibitors; further: nearly all actives have a fitted effect of over 55% in size
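Chicken DT40 Tdp1-/- cells complemented with human TDP1, 400 cells/well, exposed to compounds plus 20 nM camptothecin for at least 48 h at 37 C; viability read as ATP content by CellTiter-Glo luminescence.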
HT1080 IDH1KD tx = qHTS for induction of synthetic lethality in tumor cells producing 2HG: qHTS for the HT-1080-IDH1KD cell line | HT-1080 IDH1 knockdown viability, ATP luminescence, 48 h | Potency, µM (highest dose often 46.1 µM), hits mostly cytotoxic | 360,000 compounds, 2% hits | AID 686971, 2013
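% activity derives from luminescence (CellTiter-Glo), normalised to DMSO and no-cell wells. HT-1080-IDH1KD cells, 750/well, had 48 h compound exposure at 37 °C.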
DT40 TDP1 no CPT = qHTS for Inhibitors of human tyrosyl-DNA phosphodiesterase 1 (TDP1): qHTS in cells in absence of CPT | DT40 Tdp1-/- hTDP1 cells, no CPT, ATP luminescence, 48 h | Potency, µM (top dose mostly 46.2 µM), actives largely listed as inhibitors | 420,000 compounds, 15% hits | AID 686978, 2013; further: nearly all actives have a fitted effect of over 55% in size
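Cells were dispensed at 400 per well, compounds added by pin tool, plates incubated ≥48 hr at 37 °C, then CellTiter-Glo added for 30 min at room temperature before luminescence reading. Line: DT40 Tdp1-/- complemented with hTDP1; camptothecin omitted.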
Of the large screens only hits and unclear results are named; the others gave an inactive call. Unless noted, the call rests on the fitted dose curve; in most records, active means well fitted curve in the direction sought with a large enough effect; inconclusive means small, poorly fitted or top-dose-only effect, or another doubt; inactive means no such curve, though single readings can be large; an effect the other way counts as inactive or inconclusive.

CCOC(=O)c1[nH]c2c(c1Cc1ccccc1)C(=O)CC(c1ccc(OC)cc1)C2 (stereo not given)	TDP1 cell CPT 21µM, DT40 TDP1 no CPT 21µM (no result: HT1080-NT tox, IL1B secr inh, HT1080 IDH1KD tx)
CCCCOc1ccc(CNC(=O)c2ccc(NC(=O)N3CCCCc4ccccc43)cc2)cc1	TDP1 cell CPT 18µM, DT40 TDP1 no CPT 26µM (no result: HT1080-NT tox, IL1B secr inh, HT1080 IDH1KD tx)
CCN(CC)c1ccc(NC(=O)c2cc3ccccc3o2)c(C)c1	TDP1 cell CPT inconclusive, DT40 TDP1 no CPT inconclusive
CCc1ccccc1NC(=O)Cn1nnc(C(=O)NCc2cccs2)c1N	HT1080-NT tox 5.8µM, TDP1 cell CPT 3.66µM, HT1080 IDH1KD tx 4.11µM, DT40 TDP1 no CPT 3.26µM
COc1ccc(-c2csc(C(O)c3ccc(F)cc3)n2)cc1OC (stereo not given)	TDP1 cell CPT inconclusive
COc1cccc(CN(C)C(=O)CSCC(=O)Nc2cc(C)on2)c1OC	TDP1 cell CPT inconclusive
O=C(Nc1cccc(F)c1)C1CCN(C(=O)N2CCOc3ccccc32)CC1	TDP1 cell CPT inconclusive, DT40 TDP1 no CPT inconclusive
Cn1c(N)c(C(=O)COC(=O)CSc2ccc(Cl)cc2)c(=O)n(C)c1=O	none
COc1ccc(OC)c(CN2CCN(C(=O)c3cccc(S(=O)(=O)Nc4ccc(C)cc4)c3)CC2)c1	IL1B secr inh -53.2, TDP1 cell CPT 25.9µM, DT40 TDP1 no CPT inconclusive
Cc1nc2ccccc2c2oc(C(=O)N3CC(C)CC(C)C3)cc12 (stereo not given)	TDP1 cell CPT inconclusive, DT40 TDP1 no CPT inconclusive
CCOc1ccc(N(CC)C(=O)CCS(=O)(=O)c2cccc3nonc23)cc1	none
COc1ccccc1NC(=O)CSc1nnc(CC(=O)Nc2ccccc2)n1C	IL1B secr inh -50
Cc1ccc(C(=O)Nc2ccsc2C(=O)O)cc1	TDP1 cell CPT inconclusive, DT40 TDP1 no CPT 14.6µM
COc1ccc(-c2[nH]ncc2CN2CCN(C(=O)c3cccs3)CC2)c(F)c1	none
N#CC(c1ccc([N+](=O)[O-])cc1)C(CC(=O)c1ccccc1)c1ccccc1 (stereo not given)	IL1B secr inh inconclusive, TDP1 cell CPT inconclusive, DT40 TDP1 no CPT 16.4µM
CCN(CC)C(=O)[C@H]1C[C@H](CC(=O)NCc2ccc(OC)c(OC)c2)C(=O)N2CCc3c([nH]c4ccc(Cl)cc34)[C@]12C	HT1080-NT tox inconclusive, TDP1 cell CPT inconclusive, HT1080 IDH1KD tx inconclusive, DT40 TDP1 no CPT 23µM
COc1ccc(CN(CCc2ccccc2)Cc2ccccc2)cc1OC	TDP1 cell CPT inconclusive, DT40 TDP1 no CPT inconclusive
CCOC(=O)C1=C(Nc2ccccc2)CC(C)(O)C(C(=O)OCC)C1c1ccc(Br)cc1 (stereo not given)	TDP1 cell CPT inconclusive, DT40 TDP1 no CPT 16.4µM
O=C(NC(=S)Nc1ccc2c(c1)OCCO2)c1ccccc1	HT1080-NT tox inconclusive, TDP1 cell CPT inconclusive, HT1080 IDH1KD tx inconclusive, DT40 TDP1 no CPT 14.1µM
CC1=C(C(=O)OCCOc2ccccc2)C(c2ccsc2)NC(=O)N1C (stereo not given)	TDP1 cell CPT inconclusive, DT40 TDP1 no CPT 20.6µM
COC(=O)[C@@]12C[C@@H](CC(=O)NCC34CC5CC(CC(C5)C3)C4)C(=O)N(Cc3cccc4ccccc34)C1=CCC(C)(C)C2	TDP1 cell CPT inconclusive, DT40 TDP1 no CPT inconclusive
CCOc1ccc(CCNC(=O)c2nn(-c3ccc(OC)c(Cl)c3)c(=O)c3c2c2ccccc2n3C)cc1OCC	DT40 TDP1 no CPT inconclusive (no result: HT1080-NT tox, IL1B secr inh, HT1080 IDH1KD tx)
Cc1ccc(N(CC(C)C)S(=O)(=O)c2nnc(NC(=O)c3cccs3)s2)cc1	TDP1 cell CPT inconclusive, DT40 TDP1 no CPT 23µM (no result: HT1080-NT tox, IL1B secr inh, HT1080 IDH1KD tx)
CCOC(=O)c1ccc(NC(=O)CNNC(=O)COc2ccccc2C)cc1	DT40 TDP1 no CPT inconclusive
CCSc1ccc([C@@H]2[C@H]3C(=O)N(CC)C(=O)[C@H]3[C@]3(C(=O)OC)CCCCN23)cc1	TDP1 cell CPT inconclusive, DT40 TDP1 no CPT 23.1µM

Screening data: PubChem, National Center for Advancing Translational Sciences (NCATS)
